Data as given in PubChem BioAssay AID488969 (Vanderbilt High Throughput Screening Facility, 2010).
In all, about 110,000 compounds were measured (“z-score”: median about -0.1, highest 2% from about 2 on). This excerpt belongs to a sample that is enriched for the highest values. Activity calls are given as the source filed them.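 How the source made its calls: active means z-score in the third read window above 3 or below -3; inactive means the rest.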

What follows are compounds tested against Metabotropic glutamate receptor 8 (Rattus norvegicus) (UniProt P70579) (assay: rat mGluR8 modulators via GIRK flux, primary screen, cell-based, thallium flux, HTS (AID 488969)). Conditions: HEK293 rat mGluR8, GIRK (G protein-gated inwardly rectifying potassium channel) thallium flux, FluoZin2; at 10 µM; stronger effect = higher value; submaximal glutamate (EC20) added with thallium.
Chain of Metabotropic glutamate receptor 8 (Rattus norvegicus) (P70579 whole entry, looked up): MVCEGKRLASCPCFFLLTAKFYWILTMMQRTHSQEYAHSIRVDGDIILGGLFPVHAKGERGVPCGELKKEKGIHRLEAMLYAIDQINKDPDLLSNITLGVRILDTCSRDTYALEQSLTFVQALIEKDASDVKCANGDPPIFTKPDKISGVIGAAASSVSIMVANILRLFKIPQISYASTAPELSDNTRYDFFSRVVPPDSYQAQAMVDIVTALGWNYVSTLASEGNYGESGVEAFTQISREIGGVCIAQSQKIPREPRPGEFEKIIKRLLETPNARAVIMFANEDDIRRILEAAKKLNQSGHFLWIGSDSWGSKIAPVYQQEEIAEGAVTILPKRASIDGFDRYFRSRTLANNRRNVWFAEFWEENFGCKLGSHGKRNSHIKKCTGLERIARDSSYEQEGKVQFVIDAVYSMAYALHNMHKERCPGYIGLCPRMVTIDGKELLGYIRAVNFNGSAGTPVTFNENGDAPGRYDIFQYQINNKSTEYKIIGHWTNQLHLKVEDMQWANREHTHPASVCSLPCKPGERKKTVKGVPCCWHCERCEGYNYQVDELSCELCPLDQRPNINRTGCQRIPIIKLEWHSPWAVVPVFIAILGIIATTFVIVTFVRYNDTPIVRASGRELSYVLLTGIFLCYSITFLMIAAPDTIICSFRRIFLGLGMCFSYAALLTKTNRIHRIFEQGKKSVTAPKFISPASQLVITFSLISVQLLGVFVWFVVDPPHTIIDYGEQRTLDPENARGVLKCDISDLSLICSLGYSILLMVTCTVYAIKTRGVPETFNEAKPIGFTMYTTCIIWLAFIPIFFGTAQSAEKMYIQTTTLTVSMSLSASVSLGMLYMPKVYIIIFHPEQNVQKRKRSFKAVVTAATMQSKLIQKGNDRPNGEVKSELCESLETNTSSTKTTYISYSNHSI

Going from `O=C(O)c1ccc(CNCc2ccc(Cl)cc2Cl)cc1` to `O=C(NNC(=O)c1ccccc1Br)c1ccc(Cl)cc1`, the z-score rises from -0.14 to 0.075.

Going from `Cc1cc([N+](=O)[O-])ccc1NC(=S)NC(=O)C(c1ccccc1)c1ccccc1` to `Cc1cc([N+](=O)[O-])ccc1NC(=O)Cc1ccc(F)cc1`, the z-score falls from 0.175 to -0.108.

Compared with `COCC(=O)Nc1ccc([N+](=O)[O-])cc1C`, `COCC(=O)Nc1cc([N+](=O)[O-])ccc1C` is lower in z-score: 2.3 for the first, -0.258 for the second.

First: CCOC(=O)Nc1ccc([N+](=O)[O-])cc1C
Second: COc1ccc(NC(=O)COC(=O)C2CCCCC2)c([N+](=O)[O-])c1
The z-score of the first is lower: 0.0184 for the first, 0.159 for the second.

Going from `S=c1[nH]nc(Cc2cccc3ccccc23)n1-c1ccccc1` to `Nn1c(SCc2cccc3ccccc23)nnc1-c1ccco1`, the z-score rises from -0.324 to 0.217.

First: COc1ccc(C(=O)Nc2c(C)ccc3nsnc23)cc1[N+](=O)[O-]
Second: O=C(Nc1nnc(CSCc2ccc(F)cc2)s1)c1cccc([N+](=O)[O-])c1
The z-score of the first is higher: 0.723 for the first, -0.37 for the second.

First: CC1CCCCN1C/C=C/c1ccccc1[N+](=O)[O-] (stereo unspecified)
Second: Cc1cc(N2CCOCC2)nc2ccccc12
The z-score of the first is lower: -0.203 for the first, -0.0968 for the second.

First: COc1cc(C#CC#CCN2CCCCC2)ccc1O
Second: COc1cc(C(=O)OCCN2CCCCC2)ccc1O
The z-score of the first is higher: 2.82 for the first, 0.0129 for the second.

First: COc1cc(C(=S)N2CCCCC2)ccc1O
Second: O=C(c1ccc(-n2cnnn2)cc1)N1CCCCC1
The z-score of the first is lower: 0.0785 for the first, 0.294 for the second.

Going from `O=C(CN1CCCC1)Nc1c2c(nc3ccccc13)N(Cc1ccccc1)CC2` to `Cc1cc(C)n(-c2nc3ccccc3nc2NCCc2ccccc2)n1`, the z-score falls from 1.74 to -0.16.

Going from `COc1ccc(NC(=O)COC(=O)CC2CC3CCC2C3)c([N+](=O)[O-])c1` (stereo unspecified) to `COc1ccc(NC(=O)COC(=O)CC23CC4CC(CC(C4)C2)C3)c([N+](=O)[O-])c1`, the z-score rises from -0.182 to 2.75.

Compared with `Cc1nc(N)nc(OCC(F)(F)C(F)F)c1Br`, `CCOC(=O)C1CCCN(C(=O)c2cnn3c(C(F)(F)F)cc(-c4ccccc4)nc23)C1` (stereo unspecified) is lower in z-score: -0.145 for the first, -2.11 for the second.

Compared with `COc1cccc(C2CC(c3ccc(Cl)cc3)n3nc(N)nc3N2)c1` (stereo unspecified), `COc1ccc(C2CC(c3ccc(Cl)cc3)n3nc(N)nc3N2)cc1` (stereo unspecified) is higher in z-score: 0.802 for the first, 2.61 for the second.

Compared with `COc1ccc(C2CC(c3ccccc3)Nc3nc(N)nn32)cc1` (stereo unspecified), `COc1ccc(C2CC(c3ccc(Br)cc3)Nc3nc(N)nn32)cc1` (stereo unspecified) is higher in z-score: -0.316 for the first, 1.67 for the second.

First: Nc1nc2n(n1)C(c1ccco1)CC(c1ccc(Cl)c(Cl)c1)N2 (stereo unspecified)
Second: Nc1nc2n(n1)C(c1ccco1)CC(c1ccc(F)cc1)N2 (stereo unspecified)
The z-score of the first is higher: 2.38 for the first, 0.268 for the second.

Compared with `Nc1nc2n(n1)C(c1cccs1)CC(c1ccccc1)N2` (stereo unspecified), `Cc1ccc(C2CC(c3cccs3)n3nc(N)nc3N2)cc1` (stereo unspecified) is higher in z-score: -0.0568 for the first, 0.263 for the second.

Going from `Nc1nc2n(n1)C(c1ccco1)CC(c1ccccc1)N2` (stereo unspecified) to `COc1ccc(C2CC(c3ccc(Cl)cc3Cl)Nc3nc(N)nn32)cc1` (stereo unspecified), the z-score rises from -0.0773 to 1.46.

First: COc1ccc(/C=N/c2oc(-c3ccccc3)cc2C#N)cc1OC
Second: COc1cc(/C=N/OCC(=O)Nc2ccc(OC(F)F)cc2)ccc1OCc1ccccc1
The z-score of the first is higher: 0.0441 for the first, -0.0267 for the second.

Going from `CCCC(=O)C1=C(O)C(C(=O)OC)C(C)(C)CC1=NC(C)(C)C` (stereo unspecified) to `CN1CCC(OC(=O)COc2ccc(C(C)(C)C)cc2)CC1`, the z-score rises from -0.418 to 0.712.

First: O=C1c2ccccc2C(=O)N1c1ccc(-c2nc3ccccc3o2)cc1
Second: N#Cc1cn(-c2ccccc2)nc1-c1cc2ccccc2oc1=O
The z-score of the first is higher: 0.248 for the first, -0.0371 for the second.

First: Cc1nn(C)cc1NC(=O)CC12CC3CC(CC(C3)C1)C2
Second: O=C(Nc1ccccn1)C12CC3CC(C1)CC(C(=O)Nc1ccccn1)(C3)C2
The z-score of the first is lower: -0.0159 for the first, 0.332 for the second.

Compared with `CC(=O)Nc1ccc(C(=O)N/N=C/c2cccnc2)cc1`, `COc1ccc(/C=N\NC(=O)/C(=C\Nc2nccc(C)n2)NC(=O)c2ccccc2)cc1` is higher in z-score: -0.709 for the first, -0.263 for the second.

First: Cc1nc2cc(NC(=O)N3c4ccccc4CC3C)ccc2n1C (stereo unspecified)
Second: COc1ccc(OC)c(NC(=O)CSc2nnc(Cn3nnc4ccccc43)n2C)c1
The z-score of the first is lower: -0.544 for the first, -0.116 for the second.

First: CCc1cc2c(=O)c(-c3cnn(-c4ccccc4)c3)c(C)oc2cc1OCC(=O)Nc1ccc(F)c(F)c1
Second: Cc1ccc(C)c(OCC(=O)N/N=C/c2c(C)nn(-c3ccccc3)c2Cl)c1
The z-score of the first is lower: 0.0216 for the first, 2.98 for the second.

First: Cc1sc2ncnc(NCCc3ccc(S(N)(=O)=O)cc3)c2c1C
Second: Cc1nc(NCCc2ccc(S(N)(=O)=O)cc2)c2c3c(sc2n1)CCC3
The z-score of the first is higher: 0.0936 for the first, -0.34 for the second.

Going from `O=c1cc(CSc2nnc(-c3ccccc3)o2)c2ccccc2[nH]1` to `Cn1c(SCc2cc(=O)[nH]c3ccccc23)nnc1-c1ccco1`, the z-score falls from 0.487 to -0.244.

Compared with `C=CCn1c(-c2csc(-c3ccc(Cl)cc3)n2)n[nH]c1=S`, `CCn1c(-c2csc(-c3ccc(Cl)cc3)n2)n[nH]c1=S` is lower in z-score: 2.89 for the first, 1.31 for the second.

First: C=CCn1c(-c2csc(-c3ccccc3)n2)n[nH]c1=S
Second: Cc1ccc(-n2c([C@@H]3C[C@H]3c3ccccc3)n[nH]c2=S)cc1
The z-score of the first is lower: 0.103 for the first, 0.209 for the second.

Going from `CC(C)N(C(=O)Nc1ccc2nccnc2c1)C(C)C` to `COc1ccc(N(CC(=O)Nc2ccccc2SC)S(C)(=O)=O)cc1OC`, the z-score rises from -0.935 to 0.573.

Going from `NC(=O)c1ccc(NC(=O)COC(=O)CC(NC(=O)c2ccccc2Cl)c2ccccc2)cc1` (stereo unspecified) to `CN(C)S(=O)(=O)c1ccc(NC(=O)/C=C/c2ccccc2Cl)cc1`, the z-score falls from 1.26 to -0.0315.

Compared with `COc1ccc(Cn2c(O)cc(=O)[nH]c2=O)cc1`, `CCOC(=O)N1CCN(C(=O)c2ccc3c(=O)n(Cc4ccc(OC)cc4)c(=S)[nH]c3c2)CC1` is lower in z-score: 0.277 for the first, -0.232 for the second.

Going from `CCOCCn1c(=NC(=O)c2cc3ccccc3oc2=O)sc2cc(S(N)(=O)=O)ccc21` to `O=C(Cn1c(C(F)(F)F)nc2ccccc21)OCC(=O)c1c[nH]c2ccccc12`, the z-score falls from -0.105 to -0.594.

Compared with `C=CCSc1[nH]c(=O)cc(C)c1C(N)=O`, `CCOC(=O)c1ccc(NS(=O)(=O)c2ccc(SC)cc2)cc1` is lower in z-score: 0.533 for the first, -0.12 for the second.

First: O=C(COc1ccccc1)Nc1cccc2c1CCCC2
Second: CSc1ccccc1NC(=O)CN(c1ccccc1Br)S(C)(=O)=O
The z-score of the first is lower: -0.151 for the first, 2.04 for the second.

First: CC(=O)Nc1ccccc1Nc1cc(C#N)c(C#N)cc1[N+](=O)[O-]
Second: COc1ccc(Cl)cc1N(CC(=O)Nc1ccccc1SC)S(C)(=O)=O
The z-score of the first is lower: -0.00232 for the first, 0.203 for the second.

First: CN1C2C=C3C(C#N)=C(N)C(C#N)(C#N)[C@H](c4c(F)cccc4F)[C@H]3C1CC2 (stereo partly specified)
Second: CN1C2C=C3C(C#N)=C(N)C(C#N)(C#N)[C@@H](c4cccc(F)c4)[C@@H]3C1CC2 (stereo partly specified)
The z-score of the first is lower: -0.484 for the first, 1.32 for the second.

Compared with `CN1C2C=C3C(C#N)=C(N)C(C#N)(C#N)C(c4ccc(Br)cc4)C3C1CC2` (stereo unspecified), `CN1C2C=C3C(C#N)=C(N)C(C#N)(C#N)[C@@H](c4cccs4)C3C1CC2` (stereo partly specified) is higher in z-score: 0.361 for the first, 2.54 for the second.

Going from `CC(C)(C)C1CC=C2C(C#N)=C(N)C(C#N)(C#N)C(c3cccs3)C2C1` (stereo unspecified) to `Cc1ccc(C2CC2c2n[nH]c(=S)n2-c2cccc(Cl)c2)cc1` (stereo unspecified), the z-score rises from 0.0392 to 0.358.

Compared with `Cc1ccnc(N2CCC(C(=O)NNC(=O)COc3cccc4ccccc34)CC2)n1`, `Cn1c(SCc2cccc3ccccc23)nnc1-c1ccco1` is higher in z-score: 0.336 for the first, 2.15 for the second.

Compared with `COC(=O)c1ccc(NS(=O)(=O)c2ccc(OC)cc2)cc1`, `O=C(CCS(=O)(=O)c1ccc(Br)cc1)Nc1cc(F)ccc1F` is lower in z-score: 0.37 for the first, -0.0256 for the second.

Going from `Cc1ccc(Cl)cc1N1CCN(C(=O)CSc2nnc3n2C(C)(C)Cc2ccccc2-3)CC1` to `COc1ccc(N2CCN(C(=O)CSc3nnc4n3C(C)(C)Cc3ccccc3-4)CC2)cc1`, the z-score falls from 1.18 to -0.642.

Compared with `Cc1cccc(Oc2ncc(-c3ccc(Cl)cc3)cn2)c1`, `Cc1ccc(-n2c(C3CC3c3ccc(Cl)cc3)n[nH]c2=S)cc1` (stereo unspecified) is higher in z-score: 0.0612 for the first, 0.832 for the second.

Going from `c1nc(NCC2CCCO2)c2[nH]cnc2n1` (stereo unspecified) to `O=C(NCC1CCCO1)c1cccc(Br)c1` (stereo unspecified), the z-score rises from 0.26 to 0.348.

Compared with `O=C(NCC1CCCO1)c1cccc(F)c1` (stereo unspecified), `Cc1cccc(C(=O)NCC2CCCO2)c1` (stereo unspecified) is higher in z-score: 0.371 for the first, 2.21 for the second.

Compared with `Cc1ccc(N=Nc2c(O)n(CN3CCOCC3)c3ccccc23)cc1`, `Cc1cccc(NC(=S)N=Nc2c(O)n(CN3CCOCC3)c3ccccc23)c1C` is higher in z-score: -0.152 for the first, 2.19 for the second.

First: Cc1cccc(NC(=S)NCCN2CCOCC2)c1C
Second: O=C(NCc1ccc(Cl)cc1)C(=O)NCC1OCCN1C(=O)c1cccs1 (stereo unspecified)
The z-score of the first is lower: -0.235 for the first, -0.152 for the second.

First: Cc1ccc(C2CC2c2n[nH]c(=S)n2-c2ccc(C)cc2)cc1 (stereo unspecified)
Second: Cc1ccc(C2CC2c2n[nH]c(=S)n2-c2ccc(Cl)cc2)cc1 (stereo unspecified)
The z-score of the first is lower: 2.34 for the first, 2.95 for the second.

Going from `S=c1[nH]nc(C2CC2c2ccc(Cl)cc2)n1-c1ccc(Cl)cc1` (stereo unspecified) to `Cn1cc(-c2nc3ccccc3[nH]2)c2ccccc21`, the z-score falls from 0.549 to -1.41.

First: COC1CCCCC1Nc1cc(C)cc(C)c1 (stereo unspecified)
Second: COc1ccc(C)cc1S(=O)(=O)N(C)CC(=O)NC1CCCC1
The z-score of the first is higher: -0.0687 for the first, -0.639 for the second.

Compared with `O=C(Nc1nnc(CSCc2ccc(F)cc2)s1)c1ccc([N+](=O)[O-])cc1`, `CCC(=O)Nc1nnc(CSCc2ccc(F)cc2)s1` is lower in z-score: 2.51 for the first, 0.0266 for the second.

Compared with `O=C(c1ccccc1)C(Sc1ncn[nH]1)c1ccccc1` (stereo unspecified), `Cc1ccc(C)c(OCC(=O)N/N=C/c2c(C)nn(-c3ccccc3)c2Cl)c1C` is higher in z-score: -0.672 for the first, -0.185 for the second.

`COC(=O)N/N=C\c1c(C)nn(-c2ccccc2)c1Cl` showed a z-score of -0.389.

With `Cc1cc([N+](=O)[O-])ccc1NC(=S)NC(=O)Cc1ccccc1` the z-score was 6.82 (active).
For `Nc1nc2n(n1)C(c1cccs1)CC(c1ccc(F)cc1)N2` (stereo unspecified), the z-score was 6.13 (active).
With `COc1ccc(C2CC(c3ccc(Cl)c(Cl)c3)Nc3nc(N)nn32)cc1` (stereo unspecified) the z-score was 3.08 (active).
For `Cc1nc(NCCc2ccc(S(N)(=O)=O)cc2)c2c(C)c(C)sc2n1`, the z-score was 6.05 (active).
For `COc1ccc(Cn2c(=S)[nH]c3ccsc3c2=O)cc1`, the z-score was 3.86 (active).
In the case of `CN1C2C=C3C(C#N)=C(N)C(C#N)(C#N)[C@@H](c4ccsc4)[C@@H]3C1CC2` (stereo partly specified), the z-score is reported as 4.01 (active).
In the case of `COC(=O)c1ccc(NS(=O)(=O)c2ccc(SC)cc2)cc1`, the z-score is reported as 5.24 (active).
With `CC1(C)Cc2ccccc2-c2nnc(SCC(=O)N3CCN(c4ccccc4)CC3)n21` the z-score was 3.2 (active).
